In PubChem BioAssay:

test: CREB reporter modulators under forskolin, primary screen, cell-based, PC12, CRE-LacZ reporter, forskolin-stimulated (AID 1146); settings: luminescence, 4.5 h, higher = more signal, called active from +8 up or from −8 down;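 note: PC12 cells with 6xCRE LacZ reporter stimulated by forskolin 10 µM; beta-galactosidase reporter signal reflecting CREB driven transcription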

z-score, inactive:
CC(C)C(=C=CC[C@@H](O)c1ccc(OCCO)cc1)CCO -1.31
CC#CCO[Si](C#CCCCCCC)(C(C)C)C(C)C 2.09
CN(C)CCCC[C@@H]1NC(=O)[C@H]2C[C@@H](C(=O)NCc3ccc(F)cc3)[C@@H](c3ccc(O)cc3)N2C1=O -0.19
CC(C)N1CC=CC23O[C@@H]4C=CCCOC(=O)C4[C@H]2C(=O)N(CCCCCO)[C@@H]3C1=O (stereo not given in full) -0.695
COCCOC(=O)N1C(=O)[C@@]2(c3ccccc31)[C@H](C(=O)N1CCCCCCC1)[C@H]1C(=O)O[C@H](c3ccccc3)[C@H](c3ccccc3)N1[C@@H]2c1ccc(O)cc1 -1.03
C#CCN([C@H](/C=C/C1CC1)[C@@H](O)Cc1ccccc1)[C@@H](Cc1ccccc1)C(=O)OC -0.765
COC(=O)[C@@]1(Cc2ccc(F)cc2)[C@H]2c3cc(C(=O)N(C)C)n(CCn4cc([N+](=O)[O-])nc4C)c3C[C@H]2CN1C(=O)c1ccccc1 0.17
CCOC(=O)C[C@H]1[C@H](OC(=O)Cc2ccc3c(c2)OCO3)[C@@H](NC(=O)c2ccccc2)c2cc(OCCCO)ccc2N1C(=O)Cc1ccc(OC)cc1 -0.789
C[N+](C)(C)CCCC[C@@H]1NC(=O)[C@H]2C[C@@H](C(=O)NCCCCCNC(=O)CS)[C@@H](c3ccc(O)cc3)N2C1=O -0.165
CN1C(=O)[C@]2(CCS(=O)(=O)c3ccccc3)N=C(c3ccc(OCCCO)cc3)O[C@@H]2c2ccccc21 -0.547
O=C1O[C@@H](c2ccccc2)[C@@H](c2ccccc2)N2[C@@H](c3ccc(OCCO)cc3)[C@]3(C(=O)Nc4ccc(C#CCCO)cc43)[C@@H](C(=O)Nc3nc4ccccc4s3)[C@H]12 0.0759
COCCn1c(C(=O)N2CCCC2)cc2c1C[C@H]1CN(C(=O)c3ccccc3)[C@@](Cc3ccccc3)(C(=O)OC)[C@@H]21 -0.034
CC(C)(C)N1CC=CC23O[C@@H]4/C=C\CCCOC(=O)C4[C@H]2C(=O)N(CCCCCCO)[C@@H]3C1=O (stereo not given in full) -0.739
CCCC[C@@H](O)C1=C(COC)Cn2c(=O)n(-c3ccccc3)c(=O)n2[C@H]1CO -1.11
COC(=O)[C@@H]1N=C(c2ccc(OCCCO)cc2)O[C@@H]1c1ccccc1CN=[N+]=[N-] 0.0126
CN1C=C(C(=O)OCCS(C)(=O)=O)C(C(=O)OCCS(C)(=O)=O)=CC(CCCO)=CC1c1ccc(CN2CCCC2)cc1 (stereo not given) -0.267
COCCOC(=O)N1C(=O)[C@@]2(c3ccccc31)[C@H](C(N)=O)[C@H]1C(=O)O[C@H](c3ccccc3)[C@H](c3ccccc3)N1[C@@H]2c1ccc(OCCO)cc1 -1.15
CC(C)CNC(=O)[C@@H]1c2ccccc2C(=O)N(C(C)C)[C@H]1c1ccc(CO)cc1 -0.739
CC(C)c1ccc(NN2C(C(O)C(C)C)C=CC3C(=O)N(c4ccccc4)C(=O)C32)cc1 (stereo not given) -0.241
COCCOC(=O)N1C(=O)[C@@]2(c3cc(C#CCC(C(=O)OC)C(=O)OC)ccc31)[C@H](C(=O)N1CCCCCCC1)[C@H]1C(=O)O[C@H](c3ccccc3)[C@H](c3ccccc3)N1[C@@H]2c1ccccc1OCCO -0.981
O=C(NCCO)C1=C[C@H](Oc2ccccc2I)[C@@H](O)[C@H](NCc2ccc(F)cc2)C1 0.925
COC(=O)Cn1c(C(=O)N(C)C)cc2c1C[C@H]1CN(C(=O)c3ccccc3)[C@@](Cc3ccc(OC)cc3)(C(=O)OC)[C@@H]21 0.353
[N-]=[N+]=NCc1ccccc1C[C@]1(C(=O)NCc2ccccc2)N=C(c2ccc(OCCCO)cc2)O[C@H]1c1ccccc1CN=[N+]=[N-] -1.73
CC(=O)NCCCC[C@@H]1NC(=O)[C@H]2C[C@@H](C(=O)NCCCCCC[N+](C)(C)C)[C@@H](c3ccc(O)cc3)N2C1=O -0.665
[N-]=[N+]=NCc1ccccc1C[C@]1(C(=O)N2CCCCC2)N=C(c2ccc(OCCCO)cc2)O[C@H]1c1ccccc1 -0.964
COc1ccc(CCNC(=O)[C@@]2(Sc3ccc(C)cc3)CC(=O)N(C(C)C)[C@@H]2c2ccc(CO)cc2)cc1 -0.519
COC(=O)C(CC#Cc1ccc2c(c1)[C@]1(C(=O)N2)[C@H](c2ccc(O)cc2)N2[C@H](c3ccccc3)[C@H](c3ccccc3)OC(=O)[C@H]2[C@@H]1C(=O)N1CCc2cc(OC)c(OC)cc2C1)C(=O)OC 0.351
COc1ccccc1CN1C(=O)c2ccccc2[C@](Cc2ccccc2I)(C(=O)NCCCN(C)C)[C@@H]1c1ccc(CO)cc1 5.18
CN1C(=O)C2C(C1=O)C1C=C(c3ccc(CO)cc3)C2C(c2cccs2)N1C (stereo not given) -0.999
NCCCC[C@@H]1NC(=O)[C@H]2C[C@@H](C(=O)NCc3ccc(F)cc3)[C@@H](c3cccc(OCCO)c3)N2C1=O -0.583
CC(C)(C)OC(=O)CC[C@]1(C(=O)N2CCOCC2)N=C(c2ccc(OCCCO)cc2)O[C@H]1c1ccccc1CN=[N+]=[N-] -1.4
CC(C)[C@@H](C(=O)O)n1cc(-c2ccccc2)nn1 0.0824
NCCCC[C@@H]1NC(=O)[C@H]2C[C@@H](C(=O)NCc3ccc(F)cc3)[C@@H](c3ccc(O)cc3)N2C1=O 0.421
O=C1OCCC=C[C@H]2OC34C=CCN(c5ccc(Cl)cc5)C(=O)[C@H]3N(CCO)C(=O)[C@@H]4C12 (stereo not given in full) -0.256
O=C1O[C@@H](c2ccccc2)[C@@H](c2ccccc2)N2[C@@H](c3ccc(O)cc3)[C@]3(C(=O)Nc4ccc(C#CC5=CCCCC5)cc43)[C@@H](C(=O)N3CCCCCCC3)[C@H]12 -0.782
